Screening data: PubChem BioAssay, National Center for Advancing Translational Sciences (NCATS)
KB-V1 MDR tox – KB-V1 MDR subline cytotoxicity; KB-V1 MDR cells viability, CellTiter-Glo, 72 h; Potency, µM (titrated, usually from 46.1 µM), usual class: cytotoxic; 3.4% of 400,000 active; AID 1347076; note: nearly all actives have a fitted effect of over 60% in size
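Following 72 h at 37 degrees C with compound, KB-V1 cell viability was read by CellTiter-Glo luminescence, medium being phenol-red-free DMEM plus 10% FBS; concentration-response parameters came from normalized, curve-fitted qHTS data.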
SW480 rereplic – inducers of DNA re-replication in SW480 colon cancer cells; 1.8% of 340,000 active; Potency, µM (doses to about 46.1 µM), actives largely listed as activators; SW480 DNA re-replication, Hoechst DNA content imaging, 48 h; note: nearly all actives have a fitted effect of over 55% in size
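Treated cells incubate 48 hr (37 C, 5% CO2), are stained 40 min with Hoechst, and nuclear fluorescence is enumerated; a rise in nuclei with high DNA signal marks re-replication.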
RORgamma inh – inhibitors of mouse ROR gamma transcriptional activity; P51450; Drosophila S2 Gal4-RORgamma UAS-luciferase reporter, 20 h; Potency, µM (doses to about 53.6 µM), usual class: inhibitors; 5.4% of 310,000 active; AID 2551; note: nearly all actives have a fitted effect of over 60% in size
Target sequence (P51450 whole entry, looked up, the tested form may be a part): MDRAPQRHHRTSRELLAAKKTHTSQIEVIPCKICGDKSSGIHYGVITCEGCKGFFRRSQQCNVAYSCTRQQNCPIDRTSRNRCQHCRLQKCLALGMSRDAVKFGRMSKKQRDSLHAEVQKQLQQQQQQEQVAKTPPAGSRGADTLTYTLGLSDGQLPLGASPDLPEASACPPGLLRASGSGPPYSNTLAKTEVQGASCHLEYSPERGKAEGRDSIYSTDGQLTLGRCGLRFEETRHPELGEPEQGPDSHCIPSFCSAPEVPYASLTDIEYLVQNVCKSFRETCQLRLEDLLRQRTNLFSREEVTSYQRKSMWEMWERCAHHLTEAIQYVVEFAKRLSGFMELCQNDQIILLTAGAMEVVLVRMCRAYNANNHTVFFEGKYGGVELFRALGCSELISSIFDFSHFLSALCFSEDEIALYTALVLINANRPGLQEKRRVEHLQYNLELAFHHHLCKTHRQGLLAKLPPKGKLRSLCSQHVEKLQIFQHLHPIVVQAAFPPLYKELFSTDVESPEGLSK
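Stably transfected Drosophila Schneider cells are the test system, with ROR gamma fused to Gal4 and luciferase under UAS control; luminescence is read after 20 hr of 700 uM copper sulfate induction at ambient temperature.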
MCF10A rereplic – induces DNA re-replication in MCF 10a normal breast cells; MCF 10A DNA re-replication, Hoechst nuclear intensity, 48 h; Potency, µM (highest dose often 46.1 µM), actives largely listed as activators; 2.9% of 350,000 active; note: nearly all actives have a fitted effect of over 50% in size
KB-3-1 cytotox – KB-3-1 parental cell cytotoxicity; KB-3-1 viability, CellTiter-Glo ATP luminescence, 72 h; Potency, µM (highest dose often 46.1 µM), most hits filed as cytotoxic; 1.4% of 400,000 active; AID 1347075; note: nearly all actives have a fitted effect of over 60% in size
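Viability of parental KB-3-1 cells, measured by CellTiter-Glo luminescence, followed a 72 h incubation at 37 °C with pinned compounds in phenol-red-free DMEM containing 10% FBS.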
Gal4-VP16 FLuc – inhibits Gal4-VP16 luciferase reporter, ROR gamma counter-screen | Potency, µM (titrated, usually from 53.6 µM), most hits filed as inhibitors | AID 2546 | Drosophila S2 Gal4-VP16 UAS-luciferase, luminescence, 20 h | 3.5% of 310,000 active;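 note: Gal4-VP16 expression switched on by copper sulfate through the metallothionein promoter; nearly all actives have a fitted effect of over 50% in size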
Hits are given with their value; 0 = inactive; ? = inconclusive; - = no result shown; [ ] = dose if it differs, or a comment. Shown are actives, neighbours in structure and some others; about 10% of the full set was active somewhere. Calls come from the whole dose curve; as a rule, active = well fitted curve in the direction sought with a large enough effect; inconclusive = small, poorly fitted or top-dose-only effect, or another doubt; inactive = no such curve, though single readings can be large; an effect the other way counts as inactive or inconclusive.

SMILES	KB-V1 MDR tox	SW480 rereplic	RORgamma inh	MCF10A rereplic	KB-3-1 cytotox	Gal4-VP16 FLuc
COc1ccc(C(=O)c2sc3nc(-c4ccc(OC)cc4)ccc3c2N)cc1	?	?	0	?	0	?
O=C(Nc1cccnc1)c1cccc(S(=O)(=O)N2CCc3ccccc32)c1	10µM	0	0	0	?	0
COc1cc(/C=N/NC(=O)c2cccc([N+](=O)[O-])c2)ccc1OCc1ccc(C)cc1	0	0	2.5µM	0	0	0
FC(F)(F)c1ccccc1-c1ccc2ncnc(NCCN3CCOCC3)c2c1	-	-	0	-	-	0
COc1ccc(NC(=O)CCc2c(C)nc3c(-c4ccccc4)c(C)nn3c2C)cc1Cl	0	-	-	-	0	-
c1ccc2c(c1)oc1c(NCCN3CCOCC3)ncnc12	23µM	0	0	0	0	0
CCN(C(=O)CCS(=O)(=O)c1ccc2c(c1)CCN2C(C)=O)c1cccc(C(F)(F)F)c1	?	-	-	-	0	-
COc1ccc(C(C)NC(=O)c2ccc([N+](=O)[O-])cc2)cc1OC (configuration not stated)	21µM	0	0	0	0	0
CCCCCCCCCCCCCC[C@@H](O)[C@@H](O)[C@H](CO)NC(C)=O	-	-	0	-	-	0
CCc1ccc(NC(=O)C2CCCN(S(=O)(=O)c3cccc4nsnc34)C2)cc1 (configuration not stated)	0	-	-	-	0	-
c1ccc(-c2c[n+]3c(n2-c2ccccc2)SCC3)cc1	?	0	0	0	3.26µM	0
O=C(Nc1sc2c(c1C(=O)NCc1ccco1)CCCC2)c1ccc2c(c1)OCO2	14.6µM	0	?	?	0	0[0.365 µM]
O=C(COc1ccccc1)NNC(=O)c1ccc(Cl)cc1	0	?	-	0	0	-
CN(C)C(=O)c1ccc(-c2cc(NCc3cccnc3)ncn2)cc1	-	-	0	-	-	0
O=C(N/N=C/c1ccc(-c2cccc(C(F)(F)F)c2)o1)c1ccccc1Br	0	0	11.2µM	0	0	0
CCCC(=O)Nc1nc2ccc(NC(=O)c3ccccc3F)cc2s1	1.8µM	8.2µM	0	6.5µM	2.1µM	0
CCOC(=O)c1c(C)[nH]c(C)c1S(=O)(=O)NCC(=O)Nc1ccc(CC)cc1	0	-	-	-	0	-
O=S(=O)([N-]c1nc2ccccc2nc1-n1cc[n+](Cc2ccccc2)c1)c1ccccc1	0	?	0	6.5µM	0	0
CC(C)(C)N1C(=O)c2ccc(C(=O)Nc3nccs3)cc2C1=O	0	0	7.1µM	0	0	?
Cc1ccnc(NC(=S)NC(=O)/C=C/c2ccc(Cl)cc2)c1	0	0	14µM	0	0	13µM
Cc1ccc(S(=O)(=O)CCC(=O)Nc2nnc(-c3ccc(F)cc3)o2)cc1	0	?	-	?	0	-
COC(=O)c1c(-c2ccccc2)noc1C	0	0	0	0	0	0
COc1ncc2nc(-c3ccc(F)cc3)c(=O)n(C[C@H]3CCCO3)c2n1	-	-	0	-	-	0
COc1ccccc1-c1nnc2sc(-c3cnccn3)nn12	0	?	0	18µM	0	0
CC1=C(C(=O)OCc2ccccc2)C(c2ccc([N+](=O)[O-])cc2)NC(=O)N1CCCC(=O)O (configuration not stated)	0	0	0	0	0	0
SMILES	KB-V1 MDR tox	SW480 rereplic	RORgamma inh	MCF10A rereplic	KB-3-1 cytotox	Gal4-VP16 FLuc
O=C1CCCN1c1ccc(S(=O)(=O)N2CCC(c3ccccc3)CC2)cc1	2.6µM	0	0	0	0	0
COc1ccc(-c2cn3nc(SCC(=O)Nc4cc(C)cc(C)c4)ccc3n2)cc1	0	-	-	-	0	-
CCCCOCCOCCOCc1cc2c(cc1CCC)OCO2	-	0	0[10 µM]	0	-	0
COC(=O)c1ccccc1NC(=S)NC(=O)COc1ccc(C)cc1	0	?	-	0	0	-
CSc1ccc(C2C(C#N)=C(N)Oc3cc4c(cc32)OCO4)cc1 (configuration not stated)	4.6µM	?	0	?	0	0
C=CCn1c(=S)[nH]c2cc(-c3ccccc3)sc2c1=O	?	0	1µM	0	?	2µM
NCCNc1ccc([N+](=O)[O-])c(Sc2nc3ccccc3[nH]2)c1	0	0	0	0	0	0
C=CCc1c(C)nc(-c2ccccc2)nc1Nc1ccccc1O	0	0	?	23.1µM	0	0
CCN1CCN(c2cc(C)c3cc(NC(=S)N4CCOCC4)ccc3n2)CC1	0	16µM	0	?	0	0
CSc1ccc(/C=C/c2ccnc3ccccc23)cc1	0	-	-	-	?	-
CC(C)CN(C(=O)CCCOc1ccc(Cl)cc1Cl)c1c(N)n(Cc2ccccc2)c(=O)[nH]c1=O	0	0	-	0	0	-
CC(C)(C)c1ccc(/C=C/C(=O)N2CCc3ccccc3C2)cc1	0	0	?	0	0	1µM
O=C(CSc1nc(-c2ccccc2)no1)N1CCN(c2ccc(F)cc2)CC1	0	-	-	-	0	-
Cc1ccc(CN2CCC(CNc3ncnc4onc(-c5ccc(F)cc5)c34)CC2)cc1	0	-	-	-	?	-
Cc1ccc(S(=O)(=O)N(CC(=O)Nc2cccnc2)c2cccc([N+](=O)[O-])c2)cc1	-	?	0	23µM	-	0
CCc1nnc(NC(=O)CSc2nc3cccnc3n2C2CCCCC2)s1	?	0	10µM	?	0	?
CCc1ccccc1NC(=O)c1ccc2c(c1)CCCN2S(C)(=O)=O	0	-	-	-	0	-
O=C(COC(=O)c1cccc(S(=O)(=O)N2CCN(c3ccccc3)CC2)c1)NCc1ccco1	?	0	8.9µM	0	0	10µM
CCOC(=O)c1ccc(NC(=O)c2cc(C)nc3ccccc23)cc1	0	0	?	?	0	0
O=C(c1cc2cc3ccc(Cl)cc3nc2o1)N1CCN(c2cccc(Cl)c2)CC1	?	-	-	-	0	-
Cc1sc2nc(C3CC3)nc(N3CCN(C(=O)c4ccc(Cl)cc4)CC3)c2c1C	18µM	0	0	?	?	0
CC1CCc2c(sc3ncnc(SCC(=O)c4ccccc4)c23)C1 (configuration not stated)	0	0	0	0	0	0
COc1ccc(-c2cc(C(F)F)n3ncc(C(=O)n4ccnc4C)c3n2)cc1	0	?	0	16.4µM	0	0
Cc1c(O)ccc(C(=O)COc2ccccc2F)c1O	0	0	0	?	0	0
O=S(=O)(c1cccc(NC(=S)N2CCN(c3ccc(F)cc3)CC2)c1)C(F)F	0	18µM	0	?	0	?
CCOc1ccccc1NC(=O)N(C)CCc1c(C)nn(CC)c1C	0	-	-	-	0	-
Cc1ccc(NC(=O)CN2c3cccc4cccc(c34)S2(=O)=O)cc1S(=O)(=O)N1CCOCC1	3.7µM	?	0	0	?	0
CCOc1ccc(NC(=O)NCCc2c(C)nn(C)c2C)cc1	0	-	-	-	0	-
COc1cc(OC)c(C=CC(=O)c2ccccc2O)c(OC)c1	0	?	-	0	?	-
COc1ccc(-c2c(C)nn3c(N)c(C#N)cnc23)cc1OC	9.2µM	0	0	0	0	0
